Assay [1] deals with Aryl hydrocarbon receptor (Homo sapiens) (UniProt P35869). Briefly: qHTS assay to identify small molecule that activate the aryl hydrocarbon receptor (AhR) signaling pathway (AID 743085).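 For activation: HG2L7.5c1 human HepG2 liver cells with stably integrated DRE-driven firefly reporter; series mostly up to about 70 µM.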 Note: nearly all actives have a fitted effect of over 15% in size. Note: potency is the fitted concentration of half-maximal effect. In short, it runs like this: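 A multiplexed format paired cell viability (CellTiter-Fluor fluorescence) with AhR-dependent luciferase output (ONE-Glo luminescence) in the same wells of HepG2 DRE-luc cells after 24 h compound exposure at 37C.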
(In general: In qHTS, concentration-response curves come from the screen itself.)

Assay [2] in a line: qHTS assay to identify small molecule that activate the aryl hydrocarbon receptor (AhR) signaling pathway - cell viability counter screen (AID 743086).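 Note: HepG2 liver cells carrying the AhR DRE luciferase reporter; series mostly up to about 70 µM; nearly all actives have a fitted effect of over 45% in size.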 In short, it runs like this: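 HepG2-AhR-luc (HG2L7.5c1) cells, 4000/well, were preincubated 5 h at 37C, exposed to compound in qHTS format for 24 hr at 37C, then given CellTiter-Fluor for 30 min; viability was read as fluorescence in the reporter wells.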

Assay [3] deals with Peroxisome proliferator-activated receptor gamma (Homo sapiens) (UniProt P37231). Briefly: qHTS assay to identify small molecule agonists of the peroxisome proliferator-activated receptor gamma (PPARg) signaling pathway (AID 743094; active = well fitted activation curve with a large enough effect in the signal ratio in the repeat runs, not every such curve was filed as active; the % refers to the signal ratio). In short, it runs like this: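 Stably transfected HEK293H cells (GeneBLAzer PPARg UAS-bla) were incubated with test substances for 17 h at 37C after a 5 h pre-incubation; beta-lactamase activity was then detected by FRET substrate fluorescence.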

Assay [4] is described as follows: qHTS assay for small molecule agonists of the antioxidant response element (ARE) signaling pathway (AID 743202; active = well fitted activation curve with a large enough effect in the signal ratio in the repeat runs, not every such curve was filed as active; the % refers to the signal ratio; note: potency is the fitted concentration of half-maximal effect). In a few lines: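 Compounds delivered in DMSO to ARE-bla HepG2 cells (2,000 cells/well, pre-incubated 5 h) and left 16 h at 37 C. LiveBLAzer B/G FRET substrate then added for 2 h at RT before fluorescence reading.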
The nature of assay [5]: qHTS assay for small molecule agonists of the antioxidant response element (ARE) signaling pathway - cell viability counter screen (AID 743203; calls by dose curve; note: nearly all actives have a fitted effect of over 55% in size; note: potency is the fitted concentration of half-maximal effect). In short, it runs like this: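 Cells (ARE-bla HepG2, 2,000/well) receive DMSO-dissolved compounds after a 5 hrs rest. Plates incubate 16 hrs at 37C/5% CO2. CellTiter-Glo luminescence is then recorded after 30 min at room temperature.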

Assay [6] is described as follows: qHTS assay for small molecule activators of the heat shock response signaling pathway - cell viability counter screen (AID 743209). Note: nearly all actives have a fitted effect of over 50% in size. In a few lines:
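Quantitative HTS format, Tox21 10K library. HeLa cells carrying an HSE-driven beta-lactamase reporter were treated 5 h at 37 C, then assessed for viability by CellTiter-Glo luminescence.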

A short description of assay [7]: qHTS assay for small molecule activators of the heat shock response signaling pathway (AID 743210; active = well fitted activation curve with a large enough effect in the signal ratio in the repeat runs, with a control signal flat, not every such curve was filed as active; the % refers to the signal ratio;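 note: HeLa cells with beta-lactamase reporter driven by heat shock elements; series mostly up to about 63 µM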). In short, it runs like this:
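Reporter gene assay: HeLa cells stably bearing an HSE-bla construct, compound treatment 5 h at 37 C, LiveBLAzer substrate 2.5 h at RT, fluorescence intensity.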

Assay [8] in a line: qHTS assay to identify small molecule agonists of the peroxisome proliferator-activated receptor delta (PPARd) signaling pathway - cell viability counter screen (AID 743211). Note: nearly all actives have a fitted effect of over 55% in size. In short, it runs like this: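 Tox21 library compounds, delivered in DMSO, were incubated 17 h with PPARd-bla HEK293H cells; cytotoxicity was taken from CellTiter-Glo luminescence read 30 min after reagent addition.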

Assay [9] has as its target Peroxisome proliferator-activated receptor delta (Homo sapiens) (UniProt Q03181). Briefly: qHTS assay to identify small molecule agonists of the peroxisome proliferator-activated receptor delta (PPARd) signaling pathway (AID 743212; calls by dose curve). In a few lines: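 A PPARd-bla HEK293H line with beta-lactamase under an Upstream Activator Sequence is treated with compounds at 37 C. Substrate loading for 2 h at room temperature precedes the fluorescence measurement.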

The nature of assay [10]: qHTS assay to identify small molecule antagonists of the peroxisome proliferator-activated receptor delta (PPARd) signaling pathway - cell viability counter screen (AID 743213). Note: nearly all actives have a fitted effect of over 50% in size. In a few lines:
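HEK293H PPARd UAS-bla cells, 5 h pre-incubation, compound + L165041 300 nM final, 17 h 37 C; B/G FRET substrate 2 h RT; then CellTiter-Glo 30 min RT, luminescence.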

The target in assay [11] is Peroxisome proliferator-activated receptor delta (Homo sapiens) (UniProt Q03181). Briefly: qHTS assay to identify small molecule antagonists of the peroxisome proliferator-activated receptor delta (PPARd) signaling pathway (AID 743215; active = well fitted inhibition curve with a large enough effect in the signal ratio in the repeat runs, not every such curve was filed as active; the % refers to the signal ratio;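 note: cells stimulated with agonist L165041 at 300 nM final during compound exposure; series mostly up to about 62 µM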). In a few lines:
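Antagonist-mode beta-lactamase reporter screen: HEK293H cells with UAS-bla under PPARd control, stimulated by 300 nM L165041 (final) alongside test compound for 17 h at 37 C, then FRET fluorescence after 2 h substrate incubation.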

The target in assay [12] is Bile acid receptor (Homo sapiens) (UniProt Q96RI1). Kind of assay: qHTS assay to identify small molecule antagonists of the farnesoid-X-receptor (FXR) signaling pathway (AID 743217; active = well fitted inhibition curve with a large enough effect in the signal ratio in the repeat runs, not every such curve was filed as active; the % refers to the signal ratio). In short, it runs like this: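 Beta-lactamase reporter under UAS control in HEK 293T cells; compound exposure 16 h at 37 °C in the presence of chenodeoxycholic acid (50 uM final); signal from B/G FRET substrate after 2 h at room temperature.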

A short description of assay [13]: qHTS assay to identify small molecule agonists of the farnesoid-X-receptor (FXR) signaling pathway - cell viability counter screen (AID 743218). Note: nearly all actives have a fitted effect of over 45% in size. Note: potency is the fitted concentration of half-maximal effect. In short, it runs like this:
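In GeneBLAzer FXR-UAS-bla HEK 293T cells, compounds act for 16 h at 37 C. Cell viability is then scored in the reporter wells by CellTiter-Glo, 30 min at RT, luminescence.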

Assay [14] deals with Bile acid receptor (Homo sapiens) (UniProt Q96RI1). Briefly: qHTS assay to identify small molecule agonists of the farnesoid-X-receptor (FXR) signaling pathway (AID 743220; active = well fitted activation curve with a large enough effect in the signal ratio in the repeat runs, not every such curve was filed as active; the % refers to the signal ratio). In short, it runs like this: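 Beta-lactamase reporter under UAS control in GeneBLAzer FXR HEK 293T cells (5000/well) measured with LiveBLAzer FRET substrate after 2 h at room temperature. Compound exposure lasted 16 h at 37C.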

Assay [15] is described as follows: qHTS assay to identify small molecule antagonists of the farnesoid-X-receptor (FXR) signaling pathway - cell viability counter screen (AID 743221; active = well fitted cell-killing curve with a large enough effect in the repeat runs, not every such curve was filed as active; note: nearly all actives have a fitted effect of over 50% in size; note: potency is the fitted concentration of half-maximal effect). In a few lines: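 Cytotoxicity is taken from ATP luminescence (CellTiter-Glo, 30 min, room temperature) in FXR-bla HEK 293T cells previously incubated 16 h at 37 C with compound and chenodeoxycholic acid at 50 uM final.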

Assay [16] has as its target Vitamin D3 receptor (Homo sapiens) (UniProt P11473). Briefly: qHTS assay to identify small molecule agonists of the vitamin D receptor (VDR) signaling pathway (AID 743222; calls by dose curve). In a few lines:
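Agonist activity measured in VDR-bla reporter cells. Exposure 16 h, 37C, 5% CO2; detection by B/G FRET substrate, 2 h RT.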

Assay [17] shares this target. Briefly: qHTS assay to identify small molecule antagonists of the vitamin D receptor (VDR) signaling pathway (AID 743223; active = well fitted inhibition curve with a large enough effect in the signal ratio in the repeat runs, not every such curve was filed as active; the % refers to the signal ratio). In short, it runs like this: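 Quantitative HTS in VDR-bla reporter cells stimulated with 1alpha,25-dihydroxyvitamin D3, 3 nM final. Compound exposure 16 h, 37C, 5% CO2. Read-out: beta-lactamase FRET substrate fluorescence, 2 h RT.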
A short description of assay [18]: qHTS assay to identify small molecule agonists of the vitamin D receptor (VDR) signaling pathway - cell viability counter screen (AID 743224). Note: nearly all actives have a fitted effect of over 50% in size. Note: potency is the fitted concentration of half-maximal effect. In short, it runs like this: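 VDR-bla cell line, quantitative HTS format; 16 h compound incubation (37C, 5% CO2); ATP-based CellTiter-Glo luminescence measured in the reporter assay wells.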
In assay [19] the target is Peroxisome proliferator-activated receptor gamma (Homo sapiens) (UniProt P37231). Kind of assay: qHTS assay to identify small molecule antagonists of the peroxisome proliferator-activated receptor gamma (PPARg) signaling pathway (AID 743191; calls by dose curve; note: series mostly up to about 63 µM; nearly all actives have a fitted effect of over 30% in size). In short, it runs like this: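 GeneBLAzer PPARg UAS-bla HEK293H cells carrying a UAS-driven beta-lactamase reporter were plated at 3000 cells/well, preincubated 5 h at 37C, then given compound for 17 h at 37C; LiveBLAzer B/G FRET substrate was read after 1 h at room temperature.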

The nature of assay [20]: qHTS assay to identify small molecule antagonists of the peroxisome proliferator-activated receptor gamma (PPARg) signaling pathway - cell viability counter screen (AID 743194). Note: nearly all actives have a fitted effect of over 55% in size. Note: potency is the fitted concentration of half-maximal effect. In a few lines:
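PPARg-UAS-bla HEK293H cells were plated, rested 5 h at 37 C, then treated with compounds plus rosiglitazone (50 nM final) for 17 h at 37 C; viability was then read by CellTiter-Glo luminescence after 30 min at room temperature.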

Records with an inconclusive call do not appear. More than one record can exist for a structure, and the calls need not agree. The source made the active and inactive calls. Unless noted, calls come from the whole dose curve; as a rule, active = well fitted curve in the direction sought with a large enough effect in the repeat runs; inconclusive = weak or mixed curves; inactive = no such curve, though single readings can be large; an effect the other way counts as inactive or inconclusive.

Chain of Peroxisome proliferator-activated receptor delta (Homo sapiens) (Q03181 whole entry, looked up): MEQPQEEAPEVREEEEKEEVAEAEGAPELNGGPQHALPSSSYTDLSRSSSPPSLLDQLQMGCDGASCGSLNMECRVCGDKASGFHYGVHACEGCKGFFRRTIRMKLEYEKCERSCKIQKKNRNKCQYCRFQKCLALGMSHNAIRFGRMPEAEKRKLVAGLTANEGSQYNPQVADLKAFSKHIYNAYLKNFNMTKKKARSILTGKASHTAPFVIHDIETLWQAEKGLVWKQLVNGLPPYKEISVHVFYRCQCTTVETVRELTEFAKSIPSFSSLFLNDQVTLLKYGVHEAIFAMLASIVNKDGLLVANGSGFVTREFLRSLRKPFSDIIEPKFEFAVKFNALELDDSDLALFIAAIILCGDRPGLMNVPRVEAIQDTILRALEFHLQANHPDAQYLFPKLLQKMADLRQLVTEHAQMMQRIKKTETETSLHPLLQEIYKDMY
Chain of Peroxisome proliferator-activated receptor gamma (Homo sapiens) (P37231 whole entry, looked up): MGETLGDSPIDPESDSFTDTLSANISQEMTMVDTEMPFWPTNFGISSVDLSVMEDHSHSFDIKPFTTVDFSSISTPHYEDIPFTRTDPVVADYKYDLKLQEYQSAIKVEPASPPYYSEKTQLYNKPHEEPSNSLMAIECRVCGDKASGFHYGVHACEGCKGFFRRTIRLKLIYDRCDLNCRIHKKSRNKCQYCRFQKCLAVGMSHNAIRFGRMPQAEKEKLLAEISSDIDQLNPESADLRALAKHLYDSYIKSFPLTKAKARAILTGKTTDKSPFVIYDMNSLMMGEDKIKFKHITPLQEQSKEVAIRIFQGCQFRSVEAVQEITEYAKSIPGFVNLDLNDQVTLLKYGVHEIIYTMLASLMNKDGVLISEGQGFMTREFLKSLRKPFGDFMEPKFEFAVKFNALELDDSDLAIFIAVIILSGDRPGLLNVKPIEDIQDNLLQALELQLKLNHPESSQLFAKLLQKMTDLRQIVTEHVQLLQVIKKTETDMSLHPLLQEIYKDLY
Chain of Aryl hydrocarbon receptor (Homo sapiens) (P35869 whole entry, looked up): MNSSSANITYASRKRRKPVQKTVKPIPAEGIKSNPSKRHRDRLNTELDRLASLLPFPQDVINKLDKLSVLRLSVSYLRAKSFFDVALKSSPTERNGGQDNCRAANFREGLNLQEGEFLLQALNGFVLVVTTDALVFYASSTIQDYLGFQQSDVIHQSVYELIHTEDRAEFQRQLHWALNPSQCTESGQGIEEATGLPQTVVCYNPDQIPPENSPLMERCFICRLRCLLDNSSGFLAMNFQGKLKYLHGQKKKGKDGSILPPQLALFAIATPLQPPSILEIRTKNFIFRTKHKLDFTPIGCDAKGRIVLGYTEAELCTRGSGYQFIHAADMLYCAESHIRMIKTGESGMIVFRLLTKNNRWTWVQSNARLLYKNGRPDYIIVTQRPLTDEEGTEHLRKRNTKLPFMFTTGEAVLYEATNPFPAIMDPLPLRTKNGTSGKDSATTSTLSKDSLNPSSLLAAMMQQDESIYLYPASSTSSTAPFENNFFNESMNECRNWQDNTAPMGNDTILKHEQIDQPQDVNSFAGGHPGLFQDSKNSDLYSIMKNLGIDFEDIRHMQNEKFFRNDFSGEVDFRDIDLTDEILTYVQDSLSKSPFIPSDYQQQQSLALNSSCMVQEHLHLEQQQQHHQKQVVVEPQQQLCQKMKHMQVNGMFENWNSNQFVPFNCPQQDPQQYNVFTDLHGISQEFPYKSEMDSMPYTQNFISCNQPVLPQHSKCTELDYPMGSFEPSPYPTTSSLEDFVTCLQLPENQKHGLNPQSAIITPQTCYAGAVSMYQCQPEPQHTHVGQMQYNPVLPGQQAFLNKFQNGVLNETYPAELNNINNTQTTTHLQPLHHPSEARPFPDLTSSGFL
Chain of Bile acid receptor (Homo sapiens) (Q96RI1 whole entry, looked up): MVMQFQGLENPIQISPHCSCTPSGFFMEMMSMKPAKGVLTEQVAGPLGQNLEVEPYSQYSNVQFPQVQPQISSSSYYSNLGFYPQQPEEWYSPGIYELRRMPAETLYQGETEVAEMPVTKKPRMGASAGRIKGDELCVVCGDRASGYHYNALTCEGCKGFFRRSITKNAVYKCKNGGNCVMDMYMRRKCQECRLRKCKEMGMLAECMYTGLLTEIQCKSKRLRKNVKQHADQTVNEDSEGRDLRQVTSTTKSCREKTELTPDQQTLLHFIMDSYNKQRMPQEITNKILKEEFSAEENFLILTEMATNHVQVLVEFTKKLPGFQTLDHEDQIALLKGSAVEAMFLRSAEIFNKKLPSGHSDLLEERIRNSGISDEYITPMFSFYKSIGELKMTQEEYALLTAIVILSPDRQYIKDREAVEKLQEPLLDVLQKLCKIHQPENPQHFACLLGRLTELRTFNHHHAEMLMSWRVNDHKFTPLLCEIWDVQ
Chain of Vitamin D3 receptor (Homo sapiens) (P11473 whole entry, looked up): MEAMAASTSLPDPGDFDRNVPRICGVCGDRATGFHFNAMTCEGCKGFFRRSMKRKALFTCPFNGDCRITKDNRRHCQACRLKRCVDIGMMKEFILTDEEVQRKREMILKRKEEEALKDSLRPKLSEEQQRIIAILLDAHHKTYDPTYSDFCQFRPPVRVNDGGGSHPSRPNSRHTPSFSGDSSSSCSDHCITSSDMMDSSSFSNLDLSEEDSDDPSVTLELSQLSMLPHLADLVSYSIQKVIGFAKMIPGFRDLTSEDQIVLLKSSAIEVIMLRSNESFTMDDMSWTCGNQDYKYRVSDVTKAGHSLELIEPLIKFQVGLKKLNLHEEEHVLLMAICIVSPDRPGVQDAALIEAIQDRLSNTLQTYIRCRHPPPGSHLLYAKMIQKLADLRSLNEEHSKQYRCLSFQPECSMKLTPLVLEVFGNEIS

On to `CCC1CO1` (configuration not stated), for which the Potency entry in assay [1], in assay [2], in assay [3], in [4], in [5] and in assay [6] was “inactive” in each case. The Potency result in [7], in assay [8], in assay [9], in [10], in assay [11] and in [12] was “inactive” each time. The Potency result in assay [13], in [14], in assay [15], in assay [16], in assay [17] and in assay [18] was “inactive” each time.

With `C[C@]12CC[C@@H]3c4ccc(O)cc4CC[C@H]3[C@@H]1CC[C@@H]2OC(=O)CCC1CCCC1`, the Potency entry in assay [1], in assay [2], in assay [19], in assay [5], in assay [9] and in assay [10] was “inactive” each time. Also, the Potency entry in [11], in assay [13], in assay [14], in assay [15], in assay [16] and in assay [17] was “inactive” each time. In addition, in [18], the Potency was 43.6 µM (active) and inactive.

Turning to `CN1C(=O)c2ccccc2C1=O`, the Potency result in assay [1], in assay [2], in assay [3] and in assay [5] was “inactive” in each case.

For `CC1CC(C)C(=O)C1=O` (configuration not stated), the Potency entry in [1], in assay [2], in assay [19], in assay [20], in assay [4] and in assay [5] was “inactive” in each case. In addition, the Potency result in assay [6], in assay [7], in assay [8], in assay [9], in assay [10] and in [11] was “inactive” throughout. Besides, the Potency result in assay [13], in assay [15] and in [18] was “inactive” each time.

As to `CC(C)=CCC/C(C)=C/CC/C(C)=C/CCC(=O)OC/C=C(\C)CCC=C(C)C`, the Potency result in [1], in assay [2], in assay [19], in assay [20], in assay [5] and in [6] was “inactive” in each case. The Potency entry in [7], in assay [8], in assay [9], in [10], in assay [11] and in assay [13] was “inactive” throughout. For the same compound, the Potency entry in assay [15] and in assay [18] was “inactive” throughout.

As for `CC1CC(OC(=O)C(O)c2ccccc2)CC(C)(C)N1C` (configuration not stated), the Potency entry in [1], in [2], in [20], in assay [4], in assay [5] and in assay [6] was “inactive” each time. Besides, the Potency result in assay [7], in [8], in assay [9], in assay [11], in [13] and in assay [15] was “inactive” throughout. The Potency entry in assay [18] was “inactive”.

`OC[C@H]1O[C@@H](n2cnc3c(=S)nc[nH]c32)[C@H](O)[C@@H]1O`: the Potency entry in [1], in assay [2], in assay [6], in assay [7], in assay [9] and in assay [14] was “inactive” in each case. Also, the Potency entry in assay [16] and in assay [17] was “inactive” throughout. Further, the Potency in assay [20] is 3.76 µM (active); in assay [4] it was 3.35 µM (active); in [5], 2.66 µM (active); in [15], 16.8 µM (active); in assay [18] it was 7.5 µM (active).

As to `C(=C\c1ccccc1)/c1ccccc1`, the Potency in [1] is 76.3 µM (active). Moreover, the Potency result in assay [2], in assay [19], in assay [5], in assay [6], in [7] and in assay [8] was “inactive” in each case. The Potency result in assay [9], in assay [10], in [11], in assay [12], in [14] and in assay [15] was “inactive” each time. For the same compound, the Potency result in assay [16], in assay [17] and in [18] was “inactive” throughout.

Regarding `C=C(C)CCCC(C)CCO` (configuration not stated), the Potency entry in [1], in [2], in assay [3], in assay [20], in assay [6] and in [7] was “inactive” in each case. In addition, the Potency result in assay [9], in [10], in assay [13], in assay [15] and in assay [18] was “inactive” throughout.

Consider `O=C(O)c1ccc(OCCCOc2ccc(C(=O)O)cc2)cc1`, for which the Potency entry in assay [1], in [2], in assay [3], in [20], in assay [5] and in assay [8] was “inactive” throughout. Besides, the Potency result in assay [9], in assay [11], in assay [12], in [13], in [14] and in assay [15] was “inactive” in each case. In addition, the Potency entry in assay [16], in assay [17] and in [18] was “inactive” in each case.

Regarding `CN1CCCN=C1COC(=O)C(O)(c1ccccc1)C1CCCCC1` (configuration not stated), the Potency entry in assay [1], in assay [2], in [19], in [4], in assay [5] and in assay [6] was “inactive” in each case. The Potency entry in assay [7], in assay [9], in assay [11], in assay [12], in assay [13] and in assay [14] was “inactive” each time. Also, the Potency entry in assay [15] and in assay [18] was “inactive” in each case.

Consider `O=C(CCCN1CC=C(n2c(=O)[nH]c3ccccc32)CC1)c1ccc(F)cc1`, for which the Potency result in assay [1], in [2], in assay [19], in [20], in [4] and in assay [5] was “inactive” throughout. The Potency result in assay [6], in [7], in assay [9], in [11], in assay [13] and in [15] was “inactive” each time. In addition, the Potency result in assay [18] was “inactive”.

As to `CN1CCCC(n2nc(Cc3ccc(Cl)cc3)c3ccccc3c2=O)CC1` (configuration not stated), the Potency result in assay [1], in assay [2], in assay [3], in assay [7], in assay [8] and in [11] was “inactive” each time. Besides, the figures for the Potency in [5] and in [13] were 29.8 µM (active) and 21.1 µM (active), respectively.
